rTrxR1 inhibitor: rat TrxR1 inhibition. O89049. recombinant rTrxR1, NADPH fluorescence consumption, selenite substrate. Potency, µM (top dose mostly 114 µM), inactives show top-dose activity change, negative = inhibition, most hits filed as inhibitors. 390,000 tested, 1% active. AID 588453; note: % is set by controls: 0 for no effect and ±100 for the full control effect; nearly all actives have a fitted effect of over 65% in size
Target sequence (O89049 whole entry, looked up): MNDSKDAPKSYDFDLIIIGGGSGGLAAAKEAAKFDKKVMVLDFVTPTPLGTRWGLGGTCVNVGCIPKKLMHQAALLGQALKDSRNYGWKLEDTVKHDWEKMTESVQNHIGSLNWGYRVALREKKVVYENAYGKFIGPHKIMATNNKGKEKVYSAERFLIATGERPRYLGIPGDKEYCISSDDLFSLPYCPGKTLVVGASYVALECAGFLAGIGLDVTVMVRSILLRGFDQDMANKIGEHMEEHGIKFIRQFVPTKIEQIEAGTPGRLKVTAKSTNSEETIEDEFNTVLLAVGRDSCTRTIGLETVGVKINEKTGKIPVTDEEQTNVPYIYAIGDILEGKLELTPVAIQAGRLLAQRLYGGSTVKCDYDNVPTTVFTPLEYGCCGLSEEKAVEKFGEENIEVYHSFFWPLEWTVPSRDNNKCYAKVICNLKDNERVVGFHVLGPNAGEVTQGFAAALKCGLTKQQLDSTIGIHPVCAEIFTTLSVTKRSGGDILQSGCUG
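Rat TrxR1 (90 nM in the dispensed reagent) was pre-reduced with 400 uM NADPH for 5 min at room temperature, then incubated with compound for 15 min. After 400 uM selenite was added, NADPH fluorescence (Ex 340/Em 450 nm) was followed for 8 min.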
TrxR1 substrate: substrates of rat thioredoxin reductase 1. O89049. purified TrxR1 substrate turnover, NADPH consumption readout. Potency, µM (doses to about 114 µM), without a hit: at the top dose activity change, negative = substrate turnover. 390,000 tested, 0.01% active. AID 588456; note: % is set by controls: 0 for no effect and ±100 for the full control effect; nearly all actives have a fitted effect of over 50% in size
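Rat TrxR1, dispensed at 90 nM, was prereduced with 400 uM NADPH (final) for 5 min at ~22 deg C, then incubated with compound 15 min before 400 uM selenite. A first-read NADPH fluorescence drop versus no-compound background flagged substrates.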
Glioma ERSR ind: ER stress response induction in glioma | U87-MG GRP78 promoter luciferase reporter, 16 h | AID 602332 | 420,000 tested, 0.02% active | Potency, µM, without a hit: at the highest dose activation, actives largely listed as activators; note: series mostly up to about 76 µM; % of control where 0% means no effect; nearly all actives have a fitted effect of over 35% in size
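ERSR induction read as luciferase luminescence (Bright-Glo, 10 min at room temperature) in stably transfected human U87-MG glioma cells exposed to compounds for 16 h, using GRP78 as sensor.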
ALOX12 inh: inhibitors of human 12S-lipoxygenase ALOX12 | P18054 | purified 12hLO, xylenol orange hydroperoxide absorbance | Potency, µM (titrated, usually from 108 µM), inactives show at the highest dose activity change, negative = inhibition, actives largely listed as inhibitors | 580,000 tested, 1.1% active | AID 1671190; note: % is set by controls: 0 for no effect and ±100 for the full control effect
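Purified human 12hLO at 150 nM in 25 mM Hepes, 0.01% Triton X-100, pH 7.0, preincubated 15 min at room temperature with compound. Reaction started with 40 uM arachidonic acid, 30 min at room temperature. Hydroperoxide measured by Fe-xylenol orange, 573/405 nm absorbance ratio.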
mIDH1 inhibitor: inhibitors of human mutant IDH1 R132H; O75874; IDH1-R132H enzyme, NADPH consumption, diaphorase/resazurin fluorescence; Potency, µM (highest dose often 76.6 µM), for inactives: at the top dose activity change, negative = inhibition, actives largely listed as inhibitors; 390,000 tested, 0.093% active; AID 602179; note: % is set by controls: 0 for no effect and ±100 for the full control effect; nearly all actives have a fitted effect of over 65% in size
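IDH1-R132H (0.5 ug/mL) preincubated 30 min with compound, then NADPH (0.016 mM) and alpha-KG (2 mM) added; 80 min at RT, pH 7.5. Remaining NADPH coupled via diaphorase/resazurin to fluorescence (540/590 nm); concentration-response curves normalized to no-enzyme control.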
Anesthetic bind: binds horse apoferritin like a general anesthetic; apoferritin/1-aminoanthracene competitive binding, fluorescence; Potency, µM (top dose mostly 77.5 µM), inactives show top-dose activity change, negative = displacement, usual class: inhibitors; P02791; AID 485281; 350,000 tested, 0.074% active; note: % is set by controls: 0 for no effect and ±100 for the full control effect; nearly all actives have a fitted effect of over 20% in size
Target sequence (P02791 2-175 limits assumed): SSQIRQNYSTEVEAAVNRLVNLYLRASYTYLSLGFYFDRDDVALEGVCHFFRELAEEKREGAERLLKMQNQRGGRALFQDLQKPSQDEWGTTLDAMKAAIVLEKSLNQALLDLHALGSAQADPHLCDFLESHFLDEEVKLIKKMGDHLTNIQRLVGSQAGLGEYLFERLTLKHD
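Read-out: endpoint 1-AMA fluorescence, excitation 380 nm and emission 535 nm, after compounds sit 10 min at room temperature with 10 uM horse-spleen apoferritin in 50% saturated 1-AMA/PBS. Values come from four-parameter Hill fits.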
Numbers without * were called inactive; ? = inconclusive; . = not tested or not shown; ! = not active in a repeat; [ ] = dose if it differs, or a comment. Rows were chosen to be rich in hits. Some 1.7% of all compounds tested hit in one or more screens of this group. Calls come from the whole dose curve; as a rule, active = well fitted curve in the direction sought with a large enough effect; inconclusive = small, poorly fitted or top-dose-only effect, or another doubt; inactive = no such curve, though single readings can be large; an effect the other way counts as inactive or inconclusive. Potency is the fitted concentration of half-maximal effect.

SMILES	rTrxR1 inhibitor	TrxR1 substrate	Glioma ERSR ind	ALOX12 inh	mIDH1 inhibitor	Anesthetic bind
CC(C)Nc1nc(NC(N)=S)nc(NC(C)(C)C)n1	12%[57.1 µM]	7%[57.1 µM]	-8%	45µM*	-3%	-21%
COc1ccc(Cl)cc1NC(=O)C(C)n1nnc2sc3c(c2c1=O)CCCC3 (centres undefined)	4%	-5%	.	?	.	-5%
CCOC(=O)Cc1csc(NC(=O)/C=C/c2ccco2)n1	79µM*	-3%	15%	9%	0%	0%
COc1ccc(CCNC(=O)c2ccccc2)cc1	4%[57.1 µM]	5%[57.1 µM]	-2%	39%	22%	-3%
CCc1cccc(NC(=O)CCN2C(=O)c3ccccc3Sc3ncccc32)c1	18µM*	-1%	-2%	?	-14%	1%
Cc1cc(NS(=O)(=O)c2ccc(Nc3nc(-c4ccc(C)c(C)c4)cs3)cc2)no1	?	-12%	-5%	4.5µM*	?	?
Cn1c(SCC(=O)Nc2ccc(Br)cc2)nc(O)cc1=O	12%	2%	?	?	-5%	-14%
CC(Sc1cccc2cccnc12)C(=O)NC(=O)NC(C)(C)C (centres undefined)	.	.	.	13µM*	.	.
O=c1cc(CN2CCN(Cc3ccc(F)cc3)C(CCO)C2)[nH]c2ccccc12 (centres undefined)	-25%	-6%	-3%	35µM*	-3%	-14%
NNc1nc2ccc(Cl)cc2s1	-4%	2%	-6%	7.1µM*	1%	-19%
Cc1ccc(Cc2c(-c3ccccc3)nc3ccc(Br)cn23)cc1	.	.	3%	6.3µM*	0%	.
C=CCN1CC2(CCC1=O)CCN(C(=O)CC1CCCCN1C)CC2 (centres undefined)	.	.	.	7%	.	.
Cc1ccc(Cc2c(-c3ccc(Cl)cc3)nc3c(Cl)cc(C(F)(F)F)cn23)cc1	.	.	1%	35µM*	.	.
Cc1cc(OC(=O)c2ccccc2Cl)c([N+](=O)[O-])c(=O)[nH]1	1%	-7%	-5%	40µM*	7%	-13%
COc1ccc(S(=O)(=O)NC[C@H]2O[C@@H](CO)[C@@H](O)[C@H]2N2CCN(c3ccccn3)CC2)cc1	.	.	.	0%	.	.
COc1ccc(CN(CCC(c2ccccc2)c2ccco2)C(=O)c2ccco2)cc1 (centres undefined)	?	8%	-4%	50µM*	-1%	4%
CSc1ccc(/C=N/Nc2cccc(Cl)c2)cc1	.	.	.	1.4µM*	.	.
CC(=O)c1c(C)oc2c(Br)cc(NS(=O)(=O)c3ccc(Br)cc3)cc12	2%[57.1 µM]	4%[57.1 µM]	-4%	45µM*	5%	?
CCOC(=O)CSc1nnc(NC(=O)CN2CCCCC2)s1	-1%	5%	-6%	6.3µM*	0%	-6%
N#CC1=C(N)OC2=C(C(=O)CC(c3ccc(Cl)cc3)C2)C1c1ccccc1Cl (centres undefined)	.	.	.	16µM*	.	.
O=C(CSc1nnc(C2CC2)n1C1CC1)Nc1ccc(Cl)c(S(=O)(=O)N2CCCCC2)c1	.	.	.	-14%	.	.
O=S(=O)(NCC(c1ccco1)S(=O)(=O)c1cccs1)c1ccc(F)c(C(F)(F)F)c1 (centres undefined)	0.45µM*	-3%[57.1 µM]	-2%	?	-1%	-14%
OC[C@@H]1CN(Cc2cccnc2)C[C@H]1c1ccccn1	.	.	.	53%	.	.
CCC1SC(C)C/C(=N\O)C1C (centres undefined)	.	.	.	0%	.	.
O=C(CSc1nnc(SCc2ccccc2)s1)N/N=C/C=C\c1ccco1	45µM*	-2%	-9%	18µM*	7%	-21%
SMILES	rTrxR1 inhibitor	TrxR1 substrate	Glioma ERSR ind	ALOX12 inh	mIDH1 inhibitor	Anesthetic bind
CCCCCCCCCCCCCCCCCC(=O)[O][Al]	.	.	-4%	.	.	.
O=C(NCc1ccccn1)C1(Oc2ccc(Cl)cc2)CCNCC1	.	.	.	8%	.	.
C(=N\Nc1nc(-c2ccccc2)cs1)/c1ccncc1	32%[11.4 µM]	10%[11.4 µM]	3%	-15%	4%	-20%
CC1CCc2c(C(=O)NC(C)c3ccccc3)csc2C1 (centres undefined)	.	.	.	2%	.	.
Cc1cc(Cl)cc2c(C=O)c(C(C)(C)C)[nH]c12	.	.	.	13%	.	.
CC(C)c1ccc(NC(=O)c2cc3ncccn3n2)cc1	.	.	.	14%	.	.
CCN(CC)CCN(C(=O)CCS(=O)(=O)c1ccccc1)c1nc2cc(OC)c(OC)cc2s1	11µM*	-3%	-5%	-30%	9%	5%
Cc1ccc(-n2nnnc2SCc2cc(Cl)c3c(c2)OCCCO3)cc1	.	.	.	-18%	.	.
O=C(N/N=C/c1cccc2ccccc12)c1cccnc1	4%	-3%	11%	11µM*	4%	-4%
Cc1ccccc1C(=O)N[C@H]1[C@H](O)[C@H](O)C[C@@H]1c1ccc(C(F)(F)F)cc1	.	.	.	36%[176 µM]	.	.
O=C(Cc1ccsc1-c1ccccc1)NO	3%	-2%	?	16µM*	6%	7%
O=C(COc1ccc(F)cc1)N1CCC(c2noc(-c3ccncc3)n2)C1 (centres undefined)	.	.	.	-4%	.	.
O=C(Cc1ccc(F)cc1)NCc1nnc2cc(-c3nc(C4CC4)no3)ccn12	.	.	.	8%	.	.
COc1ccc(C2C(C#N)=C(N)Oc3cc(C)n(Cc4ccco4)c(=O)c32)cc1 (centres undefined)	3.2µM*	1%	-4%	?	7%	6%
O=C(NCc1ccncc1)c1nn(-c2ccccc2)c(=O)c2ccccc12	.	.	.	50%	.	.
O/N=C1\CCC\C1=C/c1ccco1	?	4%	0%	?	4%	?
COc1ccccc1-n1cnnc1SCC(=O)NC(C)c1ccc(Br)cc1 (centres undefined)	.	.	.	-29%	.	.
